# Assay results: the supplement of paper PMC8728848
# Shown is part of a subset that was picked to be rich in the strongest signals.
# Key:
# Experiment in all cases: glycan array binding signal (z-score within array); higher = stronger binding
# Conditions in all cases: glycan notation: IUPAC condensed, linker removed
# Fuc(a1-2)Gal = target: Fuc(a1-2)Gal
# In short: (§1)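 The binding signal is a Z-score computed within each array and averaged over linkers. Arrays of the same protein sequence at different concentrations or buffers were also averaged together. Data originate from 3228 arrays in the Consortium for Functional Glycomics database, kept only where the protein sequence was available.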
# [1] = target: Fuc(a1-2)Gal(b1-4)[Fuc(a1-3)]GlcNAc
# In short: as §1
# [2] = target: Fuc(a1-2)Gal(b1-4)[Fuc(a1-3)]GlcNAc(b1-2)Man(a1-3)[Fuc(a1-2)Gal(b1-4)[Fuc(a1-3)]GlcNAc(b1-2)Man(a1-6)]Man(b1-4)GlcNAc(b1-4)[Fuc(a1-6)]GlcNAc
# In short: as §1
# Fuc(a1-2)[Gal(a1-3)]Gal = target: Fuc(a1-2)[Gal(a1-3)]Gal
# In short: as §1
# [3] = target: Fuc(a1-2)[Gal(a1-3)]Gal(b1-4)[Fuc(a1-3)]GlcNAc(b1-3)GalNAc
# In short: as §1
# [4] = target: Fuc(a1-2)[GalNAc(a1-3)]Gal(b1-3)GalNAc(b1-3)Gal(a1-4)Gal(b1-4)Glc
# In short: as §1
# Fuc(a1-3)GlcNAc = target: Fuc(a1-3)GlcNAc
# In short: as §1
# [5] = target: Fuc(a1-3)[Gal(b1-4)]GlcNAc(b1-3)Gal(b1-4)[Fuc(a1-3)]GlcNAc
# In short: as §1
# [6] = target: Fuc(a1-3)[Gal(b1-4)]GlcNAc(b1-6)GalNAc
# In short: as §1
# [7] = target: Fuc(a1-3)[Gal(b1-4)]GlcNAc6S
# In short: as §1
# [8] = target: Fuc(a1-3)[Gal3S(b1-4)]GlcNAc6S
# In short: as §1
# [9] = target: Gal(b1-3)GalNAc(a1-3)[Fuc(a1-2)]Gal(b1-4)Glc
# In short: as §1
# [10] = target: Gal(b1-3)GlcNAc(b1-3)Gal(b1-4)GlcNAc(b1-6)[Gal(b1-3)GlcNAc(b1-3)]Gal(b1-4)Glc
# In short: as §1
# [11] = target: Gal(b1-3)[Neu5Ac(a2-6)]GalNAc
# In short: as §1
# Gal(b1-4)GlcNAc = target: Gal(b1-4)GlcNAc
# In short: as §1
# [12] = target: Gal(b1-4)GlcNAc(b1-2)Man(a1-3)[Gal(b1-4)GlcNAc(b1-2)Man(a1-6)][Gal(b1-4)GlcNAc(b1-4)]Man(b1-4)GlcNAc(b1-4)[Fuc(a1-6)]GlcNAc
# In short: as §1
# [13] = target: Gal(b1-4)GlcNAc(b1-2)Man(a1-6)Man(b1-4)GlcNAc(b1-4)GlcNAc
# In short: as §1
# [14] = target: Gal(b1-4)GlcNAc(b1-3)Gal(b1-4)GlcNAc(b1-3)GalNAc
# In short: as §1
# Gal(b1-4)GlcNAc6P = target: Gal(b1-4)GlcNAc6P
# In short: as §1
# Gal4S(b1-4)GlcNAc = target: Gal4S(b1-4)GlcNAc
# In short: as §1
# [15] = target: GlcNAc(b1-3)Gal(b1-4)GlcNAc(b1-2)Man(a1-3)[GlcNAc(b1-3)Gal(b1-4)GlcNAc(b1-2)Man(a1-6)]Man(b1-4)GlcNAc(b1-4)GlcNAc
# In short: as §1
# GlcNAc(b1-3)GalNAc = target: GlcNAc(b1-3)GalNAc
# In short: as §1
# [16] = target: GlcNAc(b1-3)[GlcNAc(b1-6)]Gal(b1-4)GlcNAc
# In short: as §1
# [17] = target: GlcNAc(b1-4)Gal(b1-4)GlcNAc
# In short: as §1
# [18] = target: GlcNAc(b1-4)[GlcNAc(b1-6)]GalNAc
# In short: as §1
# [19] = target: GlcNAc(b1-6)Gal(b1-4)GlcNAc
# In short: as §1
# [20] = target: Man(a1-2)Man(a1-3)[Man(a1-2)Man(a1-6)]Man(a1-6)[Man(a1-2)Man(a1-2)Man(a1-3)]Man
# In short: as §1
# [21] = target: Man(a1-3)[Man(a1-6)]Man(a1-6)[Man(a1-3)]Man(b1-4)GlcNAc(b1-4)GlcNAc
# In short: as §1
# [22] = target: Neu5Ac(a2-3)Gal(b1-3)GalNAc6S
# In short: as §1
# [23] = target: Neu5Ac(a2-3)Gal(b1-3)GlcNAc(b1-6)GalNAc
# In short: as §1
binder,measurement,setting,value
"Siglec-9 (Homo sapiens), Q9Y336 (protein) MLLLLLPLLWGRERAEGQTSKLLTMQSSVTVQEGLCVHVPCSFSYPSHGWIYPGPVVHGYWFREGANTDQDAPVATNNPARAVWEETRDRFHLLGDPHTKNCTLSIRDARRSDAGRYFFRMEKGSIKWNYKHHRLSVNVTALTHRPNILIPGTLESGCPQNLTCSVPWACEQGTPPMISWIGTSVSPLDPSTTRSSVLTLIPQPQDHGTSLTCQVTFPGASVTTNKTVHLNVSYPPQNLTMTVFQGDGTVSTVLGNGSSLSLPEGQSLRLVCAVDAVDSNPPARLSLSWRGLTLCPSQPSNPGVLELPWVHLRDAAEFTCRAQNPLGSQQVYLNVSLQSKATSGVTQGVVGGAGATALVFLSFCVIFVVVRSCRKKSARPAAGVGDTGIEDANAVRGSASQGPLTEPWAEDSPPDQPPPASARSSVGEGELQYASLSFQMVKPWDSRGQEATDTEYSEIKIHR",glycan array binding signal (z-score),Fuc(a1-2)Gal,-0.211
same,glycan array binding signal (z-score),[1],-0.153
same,glycan array binding signal (z-score),[2],-0.277
same,glycan array binding signal (z-score),Fuc(a1-2)[Gal(a1-3)]Gal,-0.193
same,glycan array binding signal (z-score),[3],-0.269
same,glycan array binding signal (z-score),[4],-0.125
same,glycan array binding signal (z-score),Fuc(a1-3)GlcNAc,-0.293
same,glycan array binding signal (z-score),[5],0.166
same,glycan array binding signal (z-score),[6],-0.063
same,glycan array binding signal (z-score),[7],3.1
same,glycan array binding signal (z-score),[8],-0.041
same,glycan array binding signal (z-score),[9],-0.434
same,glycan array binding signal (z-score),[10],-0.039
same,glycan array binding signal (z-score),[11],-0.173
same,glycan array binding signal (z-score),Gal(b1-4)GlcNAc,-0.244
same,glycan array binding signal (z-score),[12],-0.418
same,glycan array binding signal (z-score),[13],-0.333
same,glycan array binding signal (z-score),[14],-0.054
same,glycan array binding signal (z-score),Gal(b1-4)GlcNAc6P,-0.074
same,glycan array binding signal (z-score),Gal4S(b1-4)GlcNAc,-0.304
same,glycan array binding signal (z-score),[15],-0.042
same,glycan array binding signal (z-score),GlcNAc(b1-3)GalNAc,-0.152
same,glycan array binding signal (z-score),[16],-0.322
same,glycan array binding signal (z-score),[17],0.012
same,glycan array binding signal (z-score),[18],-0.132
same,glycan array binding signal (z-score),[19],-0.081
same,glycan array binding signal (z-score),[20],-0.055
same,glycan array binding signal (z-score),[21],-0.007
same,glycan array binding signal (z-score),[22],1.05
same,glycan array binding signal (z-score),[23],0.961
